# Source: PubChem BioAssay
# Sampled rows, rich in hits. Any-hit rate of the full collection: about 3.6%.
# mHTT-CaM PPI inh – inhibitors of human mutant huntingtin-calmodulin interaction; P42858; AlphaScreen His-mHTT/GST-CaM binding, luminescence; inhibition, % at 15 µM; actives 3.6% (n = 190,000); AID 1671202;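 note: 0% = both proteins with DMSO and 100% = one protein alone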
# Pf apPOL inh – Pf-apPOL DNA polymerase inhibition; actives 0.25% (n = 210,000); AID 1794808; inhibition, % at 10 µM; Recombinant Pf-apPOL, molecular beacon fluorescence, 1.5 h
# * hit, by the source's call; · = no result shown. Cut-off read from the data, not from the text of the source: active = inhibition above about 50%; inactive = the rest.
SMILES,mHTT-CaM PPI inh,Pf apPOL inh
Cc1ccccc1Cn1c(=O)n(CCCC(=O)NCc2ccco2)c(=O)c2sccc21,7,1
O=C(NCCC1CCN(S(=O)(=O)c2ccc(F)cc2)CC1)Nc1ccccc1,29,-2
CN1CCN(Cc2cc([N+](=O)[O-])c(O)c3ncccc23)CC1,100*,3
O=C(NC(Nc1ccc(Br)cc1)C(Cl)(Cl)Cl)c1ccc(F)cc1 (configuration not stated),87*,-3
O=C(COc1ccccc1[N+](=O)[O-])Nc1ccc(N2CCOCC2)cc1,3,-6
CCOC(=O)CNC(=O)N1CC2CCCN2c2ccccc21 (configuration not stated),16,-3
CC1=NN(c2nc(-c3ccccc3)cs2)C(=O)/C1=C/c1ccco1,76*,9
CC1(C)OC(=O)N(CCCC(=O)O)C1(C)O (configuration not stated),0,·
CCc1ccc(O)c(N=Cc2cc([N+](=O)[O-])ccc2O)c1,30,-4
Cc1ccc(C(=O)N2CCc3nc4cc(-c5ccccc5)[nH]n4c(=O)c3C2)cc1F,1,0
Cc1cccc(CSCCNS(=O)(=O)c2ccc3c(c2)OCCO3)c1,-4,-6
CCc1cccc(NC(=O)N2CC3CC2CC3NS(=O)(=O)c2ccccc2)c1 (configuration not stated),0,-3
O=C(Nc1cccc(-c2nc3ccccc3[nH]2)c1)c1ccccc1Cl,1,-5
O=C(c1ccc2[nH]ccc2c1)N1CC2CC1CC2NS(=O)(=O)c1ccccc1 (configuration not stated),10,-3
COc1ccc(CCNC(=O)CC2CCN(C(=O)C3CCCCC3)CC2)c(OC)c1,30,-9
COc1ccc(S(=O)(=O)N2CCSC2c2ccc([N+](=O)[O-])cc2)cc1 (configuration not stated),14,4
COc1ccc(C(F)(F)F)cc1NC(=O)C1CCCN(c2ccc(-c3ccco3)nn2)C1 (configuration not stated),77*,-4
COc1cccc(N2CCN(C(=O)c3ccc4c(c3)NC(=O)C3CCCCN43)CC2)c1 (configuration not stated),30,2
COC(=O)c1cc(Nc2cccc(F)c2)c2cccc(F)c2n1,-7,1
CC(C)c1ccc(-n2ccnc(NC(=O)Nc3ccccc3)c2=O)cc1,0,0
CC(C)c1ccc(-n2ccnc(NC(=O)c3ccccn3)c2=O)cc1,91*,-22
CC1=NN(c2cccc(C(=O)O)c2)C(=O)/C1=C/c1ccc(-c2cc(Cl)ccc2Cl)o1,32,-4
C=CCn1c(-c2ccc(OC)c(OC)c2)csc1=Nc1ccccn1,34,-3
COc1ccc(NC(=O)c2csc(-c3ccc(C)n3C)n2)cc1,62*,-3
COc1cc2c(cc1OC)CN(Cc1ccc(Cl)c(Cl)c1)CC2,55*,-1
SMILES,mHTT-CaM PPI inh,Pf apPOL inh
NNc1nc(-c2ccc(Br)cc2)nc2ccccc12,22,0
CC1C(C(=O)O)CC(C(=O)O)C1(C)C (configuration not stated),-2,-9
Cc1cccc(N=Cc2cc(Cl)cc(Cl)c2O)c1C,·,6
O=c1[nH]c2ccc(Cl)cc2c(-c2ccccc2)c1[N+](=O)[O-],17,-2
O=C(NC(Nc1ccc(Br)cc1)C(Cl)(Cl)Cl)c1cccc([N+](=O)[O-])c1 (configuration not stated),96*,-6
O=[N+]([O-])c1cccc(CN2CCN(CCOCCO)CC2)c1,-2,-4
N#CCS/C(SCC(=O)c1ccc2c(c1)OCO2)=C(/C#N)C(=O)c1ccc2c(c1)OCO2,14,·
O=C(c1ccc(F)cc1)N1CCC(CCNS(=O)(=O)c2cccc(Cl)c2)CC1,47,-2
CC(C)(C)NC(=O)Nc1ccc(N2CCCN(Cc3cccs3)CC2)nc1,13,-3
CC1=NN(c2ccccc2)C(=O)C1N=Nc1ccc([N+](=O)[O-])cc1 (configuration not stated),·,-4
CSc1cccc(NC(=O)N2CCc3c(c(-c4nc(C5CC5)no4)nn3C)C2)c1,52*,-6
COc1cccc2ccc(/C=C/c3cccc([N+](=O)[O-])c3)nc12,12,-8
CC(=O)c1c(-c2ccccc2)c2cc(Br)ccc2[nH]c1=O,58*,1
CCC(C)NC(=O)CSc1nc2n[nH]c(C)c2c(=N)n1-c1ccc(Br)cc1 (configuration not stated),75*,-2
Cc1nc(N2CCCC2)c2c(C)nn(-c3ccccc3)c2n1,-8,2
CN1CCN(c2nnc(-c3ccc(Cl)cc3)c3ccccc23)CC1,-4,-3
COc1cccc(C2Sc3ccccc3NC3=C2C(=O)c2ccccc23)c1 (configuration not stated),76*,-93
COc1ccc(NC(=O)C2CCN(c3cc(N4CCCC4)ncn3)CC2)cc1Cl,54*,-6
COc1ccc(S(=O)(=O)n2c([N+](=O)[O-])cnc2C)cc1OC,2,-4
COc1ccccc1N1CCN(C(=O)c2ccc(CSc3ccccc3)cc2)CC1,68*,-5
CC(CC(=O)N1CCN(c2cccc(Cl)c2)CC1)c1ccccc1 (configuration not stated),22,-16
CCN1CCN(c2ncc3c(n2)CCN(Cc2ccccc2)C3)CC1,55*,-5
COc1nn(C)cc1C(=O)Nc1nc(-c2nc3ccccc3s2)cs1,6,-1
COc1ccc(NC(=O)N2CCCC2c2ccc(F)cc2)cc1OC (configuration not stated),-7,-2
Nc1ncnc(SC2=NCCS2)c1[N+](=O)[O-],59*,0
SMILES,mHTT-CaM PPI inh,Pf apPOL inh
O=C(Nc1nccs1)C1COc2ccccc2O1 (configuration not stated),-3,13
N#Cc1c(NC(=O)CNS(=O)(=O)c2cccc(Cl)c2)sc2c1CCCC2,0,-3
COc1cc(N2C(=O)CSC23C(=O)Nc2ccccc23)cc(OC)c1OC (configuration not stated),-6,-1
COc1ccc(OC)c(C=C2Oc3c(ccc4c3CN(CCN3CCOCC3)CO4)C2=O)c1,54*,-5
CC(C)c1ccc(C2C3=C(CCCC3=O)NC3=C2C(=O)c2ccccc23)cc1 (configuration not stated),75*,-4
COc1cccc(C2Nc3ccc(C(C)=O)cc3C3C=CCC32)c1OC (configuration not stated),64*,0
Cc1ccc(S(=O)(=O)Nc2nc(-c3ccccc3)c(-c3ccccc3)o2)cc1,50*,-6
O=C(Nc1ccc2c(c1)OCO2)C1CC(=O)N(CCc2c[nH]c3ccc(Cl)cc23)C1 (configuration not stated),82*,-4
COc1ccc(/C=C/c2nc(N)nc(-c3ccccc3O)n2)cc1,32,-5
CCCn1c(C(=O)NCc2ccccn2)cc2sc(Br)cc21,72*,-8
O=C(Nc1cccc(-c2nc3cc(Cl)ccc3o2)c1)c1ccccc1[N+](=O)[O-],-2,-7
COc1ccc(-c2nc3cccnc3n2C2CCN(C(=O)c3cc(F)cc(F)c3)C2)cc1 (configuration not stated),53*,0
